# Measured values from PubChem BioAssay (NCI).
# About 79,000 compounds went through this panel and 15% of them were active in at least one assay; those are over-represented in the sample as a whole. Unmarked numbers belong to inactive results. Calls of active or inactive are those of the source. No stated cut-off is given here; in the data, active means growth inhibition above about 70%; inactive means the rest.
# Assays:
# [1] = NCI Yeast Anticancer Drug Screen. Data for the rad52 strain (AID 147);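 further: 0% = growth of vehicle-treated control cultures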; conditions: S. cerevisiae rad52 mutant growth inhibition, active compounds read high
# Summary of the method: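 The repair-mutant yeast strain was incubated with compounds, then growth was read and inhibition derived relative to vehicle.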
# [2] = NCI Yeast Anticancer Drug Screen. Data for the wt1 strain (AID 149);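 further: 0% = growth of vehicle-treated wt1 cultures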; conditions: S. cerevisiae wt1 strain (SPY 50644) growth inhibition, active compounds read high
# Summary of the method: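 Each compound is tested on wt1 yeast and the loss of growth versus vehicle gives the inhibition value.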
# [3] = NCI Yeast Anticancer Drug Screen. Data for the rad50EPP+ strain (AID 151);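 further: 0% = growth of vehicle-treated control cultures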; conditions: S. cerevisiae rad50 mutant strain, active compounds read high
# Summary of the method: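 Vehicle-normalised growth inhibition; rad50EPP+ yeast strain, altered in DNA damage repair, compound-treated.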
# [4] = NCI Yeast Anticancer Drug Screen. Data for the mgt1 strain (AID 153); conditions: S. cerevisiae mgt1 mutant growth inhibition, active compounds read high
# Summary of the method: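 Vehicle-normalized growth inhibition is determined in mgt1 yeast, a strain selected for a defined alteration in DNA repair or cell cycle control.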
# [5] = NCI Yeast Anticancer Drug Screen. Data for the rad50 strain (AID 155);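 further: 0% = growth of vehicle-only cultures of the same strain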; conditions: S. cerevisiae rad50 strain growth inhibition, active compounds read high
# Summary of the method: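 Vehicle-treated cultures provide the reference for the growth inhibition reported for compound-exposed, repair-deficient yeast.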
# [6] = NCI Yeast Anticancer Drug Screen. Data for the mec2-1 strain (AID 157); conditions: S. cerevisiae mec2-1 strain, active compounds read high
# Summary of the method: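 Mutant yeast (mec2-1) grown with compound; growth inhibition relative to vehicle control reported.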
# [7] = NCI Yeast Anticancer Drug Screen. Data for the rad14 strain (AID 159);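 further: 0% = growth of vehicle-treated control cultures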; conditions: S. cerevisiae rad14 strain growth inhibition, active compounds read high
# Summary of the method: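 Inhibition of growth is reported for a repair-deficient yeast mutant following compound treatment, calculated relative to cultures that received vehicle.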
# [8] = NCI Yeast Anticancer Drug Screen. Data for the sgs1 mgt1 strain (AID 161);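 further: 0% = growth of cultures given vehicle only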; conditions: S. cerevisiae sgs1 mgt1 strain, active compounds read high
# Summary of the method: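 This yeast growth screen uses a strain with defined DNA-repair lesions; compound-treated growth is compared with vehicle-treated growth.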
# [9] = NCI Yeast Anticancer Drug Screen. Data for the CLN2oe strain (AID 163);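 further: 0% = growth of vehicle-only control cultures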; conditions: S. cerevisiae CLN2oe strain, active compounds read high
# Summary of the method: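 Compounds are applied to yeast harbouring a defined cell-cycle control change; reduced growth compared with vehicle-treated controls gives the value.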
# [10] = NCI Yeast Anticancer Drug Screen. Data for the cln2 rad14 strain (AID 165);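 further: 0% = growth equal to vehicle treated cultures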; conditions: S. cerevisiae cln2 rad14 strain, active compounds read high
# Summary of the method: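 Readout is yeast growth inhibition versus vehicle-treated controls, using a strain with cln2 and rad14 alterations exposed to compound.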
# [11] = NCI Yeast Anticancer Drug Screen. Data for the bub3 strain (AID 167); conditions: S. cerevisiae bub3 mutant strain, active compounds read high
# Summary of the method: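 Mutant yeast screening strain plus compound; vehicle-treated cultures serve as the 0% inhibition reference.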
# [12] = NCI Yeast Anticancer Drug Screen. Data for the mlh1 strain (AID 171);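 further: 0% = growth of vehicle-treated control cultures of the same strain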; conditions: S. cerevisiae mlh1 strain growth inhibition, active compounds read high
# Summary of the method: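 Measured: yeast growth. Reference: vehicle-treated controls. Organism: strain with a defined alteration affecting DNA damage repair or cell cycle control, treated with compound.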
# [13] = NCI Yeast Anticancer Drug Screen. Data for the sgs1 strain (AID 173);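 further: 0% = growth of vehicle-only control cultures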; conditions: S. cerevisiae sgs1 mutant, active compounds read high
# Summary of the method: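 Each compound was added to cultures of the altered yeast strain. Growth was recorded, and inhibition was derived by comparison with vehicle controls.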
# [14] = NCI Yeast Anticancer Drug Screen. Data for the rad18 strain (AID 177); conditions: S. cerevisiae rad18 mutant growth inhibition, active compounds read high
# Summary of the method: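 Vehicle-treated cultures served as the baseline for scoring compound-induced growth inhibition in DNA-repair-mutant yeast.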
# [15] = at 5.0 µM (retest, dose inferred, filed as 0.5)
# [16] = at 50.0 µM (retest, dose inferred, filed as 5.0)
structure (smiles),measurement,setting,value
N#C/C(=C\c1cccc(OCc2ccccc2)c1)c1ccc([N+](=O)[O-])cc1,growth inhibition,[1]; at 1.2 µM,-24%
same,growth inhibition,[1]; at 3.7 µM,-19%
same,growth inhibition,[1]; at 11.0 µM,-26%
same,growth inhibition,[1]; at 33.0 µM,-28%
same,growth inhibition,[1]; at 100.0 µM,-37%
same,growth inhibition,[2]; at 1.2 µM,-18%
same,growth inhibition,[2]; at 3.7 µM,-4%
same,growth inhibition,[2]; at 11.0 µM,-22%
same,growth inhibition,[2]; at 33.0 µM,-28%
same,growth inhibition,[2]; at 100.0 µM,-33%
same,growth inhibition,[3]; at 1.2 µM,-66%
same,growth inhibition,[3]; at 3.7 µM,-49%
same,growth inhibition,[3]; at 11.0 µM,-63%
same,growth inhibition,[3]; at 33.0 µM,-82%
same,growth inhibition,[3]; at 100.0 µM,-88%
same,growth inhibition,[4]; at 1.2 µM,-35%
same,growth inhibition,[4]; at 3.7 µM,-29%
same,growth inhibition,[4]; at 11.0 µM,-61%
same,growth inhibition,[4]; at 33.0 µM,-53%
same,growth inhibition,[4]; at 100.0 µM,-71%
same,growth inhibition,[5]; at 1.2 µM,-5%
same,growth inhibition,[5]; at 3.7 µM,-25%
same,growth inhibition,[5]; [15],53%
same,growth inhibition,[5]; at 11.0 µM,-22%
same,growth inhibition,[5]; at 33.0 µM,-23%
same,growth inhibition,[5]; [16],97% (active)
same,growth inhibition,[5]; at 50.0 µM,10.9%
same,growth inhibition,[5]; at 100.0 µM,-23%
same,growth inhibition,[6]; at 1.2 µM,-88%
same,growth inhibition,[6]; at 3.7 µM,-74%
same,growth inhibition,[6]; [15],61%
same,growth inhibition,[6]; at 11.0 µM,-81%
same,growth inhibition,[6]; at 33.0 µM,-91%
same,growth inhibition,[6]; [16],96% (active)
same,growth inhibition,[6]; at 50.0 µM,14.2%
same,growth inhibition,[6]; at 100.0 µM,-96%
same,growth inhibition,[7]; at 1.2 µM,-43%
same,growth inhibition,[7]; at 3.7 µM,-48%
same,growth inhibition,[7]; at 11.0 µM,-24%
same,growth inhibition,[7]; at 33.0 µM,-51%
same,growth inhibition,[7]; at 100.0 µM,-84%
same,growth inhibition,[8]; [15],-10%
same,growth inhibition,[8]; [16],43%
same,growth inhibition,[8]; at 50.0 µM,27.9%
same,growth inhibition,[9]; at 1.2 µM,11%
same,growth inhibition,[9]; at 3.7 µM,-17%
same,growth inhibition,[9]; at 11.0 µM,-28%
same,growth inhibition,[9]; at 33.0 µM,-31%
same,growth inhibition,[9]; at 100.0 µM,-39%
same,growth inhibition,[10]; [15],33%
same,growth inhibition,[10]; [16],43%
same,growth inhibition,[10]; at 50.0 µM,0.05%
same,growth inhibition,[11]; at 1.2 µM,-28%
same,growth inhibition,[11]; at 3.7 µM,-42%
same,growth inhibition,[11]; [15],-5%
same,growth inhibition,[11]; at 11.0 µM,-37%
same,growth inhibition,[11]; at 33.0 µM,-40%
same,growth inhibition,[11]; [16],29%
same,growth inhibition,[11]; at 50.0 µM,61.1%
same,growth inhibition,[11]; at 100.0 µM,-60%
same,growth inhibition,[12]; at 1.2 µM,-44%
same,growth inhibition,[12]; at 3.7 µM,-41%
same,growth inhibition,[12]; at 11.0 µM,-51%
same,growth inhibition,[12]; at 33.0 µM,-64%
same,growth inhibition,[12]; at 100.0 µM,-72%
same,growth inhibition,[13]; at 1.2 µM,-39%
same,growth inhibition,[13]; at 3.7 µM,-47%
same,growth inhibition,[13]; at 11.0 µM,-64%
same,growth inhibition,[13]; at 33.0 µM,-54%
same,growth inhibition,[13]; at 100.0 µM,-59%
same,growth inhibition,[14]; at 1.2 µM,-26%
same,growth inhibition,[14]; at 3.7 µM,-29%
same,growth inhibition,[14]; at 11.0 µM,-24%
same,growth inhibition,[14]; at 33.0 µM,-49%
same,growth inhibition,[14]; at 100.0 µM,-36%
